Among all 16,000 compounds or so, about 5,700 (36%) were called active. Another 24% or so got no clear call; they are omitted. The call rests on the fitted dose curve; in most records, active means well fitted curve in the direction sought with a large enough effect; inconclusive means small, poorly fitted or top-dose-only effect, or effect the other way; inactive means no such curve, though single readings can be large or run the other way. This is one part of the list.
biological target: Cytochrome P450 1A2 (Homo sapiens) (UniProt P05177); assay: Cytochrome panel assay with activity outcomes; settings: recombinant CYP, pro-luciferin dealkylation, luminescence, p450-cyp1a2; series mostly up to 57.1 µM
Sequence (P05177 whole entry, looked up): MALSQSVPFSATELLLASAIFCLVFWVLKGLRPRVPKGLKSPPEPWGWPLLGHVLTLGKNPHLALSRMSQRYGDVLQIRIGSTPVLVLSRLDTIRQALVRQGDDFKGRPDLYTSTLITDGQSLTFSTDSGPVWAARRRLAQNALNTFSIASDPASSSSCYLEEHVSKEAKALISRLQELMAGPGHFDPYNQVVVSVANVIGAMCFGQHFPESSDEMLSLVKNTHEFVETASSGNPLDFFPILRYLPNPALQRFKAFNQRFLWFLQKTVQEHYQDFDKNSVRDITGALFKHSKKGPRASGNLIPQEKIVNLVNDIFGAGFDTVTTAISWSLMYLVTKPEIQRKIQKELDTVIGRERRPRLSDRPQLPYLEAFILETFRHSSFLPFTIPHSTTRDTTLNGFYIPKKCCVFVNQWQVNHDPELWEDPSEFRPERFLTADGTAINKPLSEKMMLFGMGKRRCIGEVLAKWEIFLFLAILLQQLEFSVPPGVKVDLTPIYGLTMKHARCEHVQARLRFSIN
On the % scale 0 is the no-effect control and ±100 the full control effect.

SMILES | AC50 | activity, negative = inhibition
Cn1c(-c2ccccc2)cnc1N | 17.8 µM (active) | 
COCCCNC(=O)C(=O)N/N=C/c1ccc(OCC(=O)Nc2cccc(Cl)c2C)c(OC)c1 | inactive | 
CCOc1ccc(CNC(=O)C2CCC(=O)N2C2CCCC2)cc1OC (stereo not given) | inactive | 
O=C(O)CCCCCn1c(SCC(=O)N2CCCC2)nc2ccsc2c1=O | inactive | 
CN(C)Cc1ccccc1-c1nc(NC2CC2)c2ccccc2n1 | 5.01 µM (active) | 
C=CCSc1nc(NC)c2sccc2n1 | 1 µM (active) | 
CCOc1ccc(C(=O)Nc2ccc(Cl)cn2)cc1Cl | 1.26 µM (active) | 
CC1(C)Cc2c(sc3nc(SCC(=O)NCc4ccccc4)n(-c4ccccc4)c(=O)c23)CS1 | inactive | 
OC(COCC1COc2ccccc2O1)CN1CCc2ccccc2C1 (stereo not given) | 5.01 µM (active) | 
O=C(c1cccc(F)c1)N1CCC2(CC1)CN(c1ccncc1)C2 | inactive | 
CNc1ncnc2c1ncn2[C@@H]1O[C@@H](CO)[C@H](O)[C@@H]1O | inactive | 
CC(=O)N1CCC2(CCN(Cc3ccncc3)CC2)CC1 | inactive | 
CCCS(=O)(=O)N1CCCC(C(=O)NCCCOCC)C1 (stereo not given) | inactive | 
CC(Sc1nc(NCc2ccccc2)nc(N(C)C)n1)C(=O)Nc1ccccc1 (stereo not given) | inactive | 
CN(C)c1ncc2ncc(=O)n(C3CC3)c2n1 | 3.16 µM (active) | 
COCC(=O)N1CCC[C@@]2(CCN(Cc3ccccc3)C2)C1 | inactive | 
CC(C)(C)C(=O)NC(c1ccc(Cl)cc1)[C@]1(C)C[C@H]1C1CCCCC1 (stereo not given in full) | inactive | 
COc1ccc(-c2nc3cnc(N4CCN(C)CC4)nc3n(CCc3ccccc3)c2=O)cc1 | inactive | 
CCn1c(SCC(=O)Nc2ccc3c(c2)OCCO3)nc2c(c1=O)SC(C)C2 (stereo not given) | 12.6 µM (active) | 
Cc1ccc(Sc2c([N+](=O)[O-])ncn2C)cc1 | inactive | 
CO/N=C(\C)CCN1CCc2nc(-c3ccccc3)c(-c3ccccc3)cc2C1 |  | 7.31% [at 11.4 µM] (inactive)
COc1cc(CNCCc2c[nH]c3ccccc23)ccc1OCc1ccccc1F | 25.1 µM (active) | 
Cc1ccccc1/C=C\C1=NCCN1 | 6.31 µM (active) | 
O=C(O)C1CC2(C1)CC(C(=O)O)C2 (stereo not given) |  | -6.34% [at 2.29 µM] (inactive)
C[C@]1(O)CC[C@H]2[C@H]3CC=C4N5CCN=C5CC[C@@]4(C)[C@H]3CC[C@@]21C |  | -12.8% [at 2.29 µM] (inactive)
CCOc1ccc(-n2c(N)c(C(=O)NCc3cccnc3)sc2=S)cc1 | inactive | 
COc1ccc2cc3cc(C(=O)NCc4ccc5c(c4)OCO5)oc3nc2c1 | 0.316 µM (active) | 
C=C(C)CNCCN |  | 2.24% [at 2.29 µM] (inactive)
CCOc1ccc(N(C(=O)/C=C/C(=O)Nc2cc(C)on2)C(C(=O)NC2CCCC2)c2ccccc2C)cc1 (stereo not given) | inactive | 
COc1ccc(C(=O)Nc2ccc(S(=O)(=O)N3CCOCC3)cc2)cc1OC | inactive | 

From PubChem BioAssay AID1851 (National Center for Advancing Translational Sciences (NCATS), 2009)
